SMILES strings stand for the structures. This is part of a sample that, as a whole, favours compounds with a hit. Of some 83,000 tested, about 20% had one in any assay.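 Interpretation: 100, growth as untreated; towards 0, rising growth inhibition; 0, no net growth; 0 to -100, cell death. Compounds scoring below 10 were considered active.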 Unmarked numbers belong to inactive results. Activity calls are given as the source filed them.

This assay relates to NCI-H460 lung. The assay can be described thus: NCI-60 one-dose screen, 48 h (100 = growth as untreated, 0 = no growth, -100 = all killed). The note with it: 10 µM.
Regarding `COc1ccc(-c2nc(-c3nc4cc(Cl)c(Cl)cc4[nH]3)c3ccccn23)cc1`, the growth is 41.5%.
Consider `O=C1/C(=C\c2ccc(Cl)cc2)CN(C(=O)c2ccccc2)C/C1=C\c1ccc(Cl)cc1`, for which the growth was 68.3%.
The figure for `Clc1cc2c(c(CSc3nc4ccccc4n4cccc34)c1)OCOC2` is 66.6%; for `COc1cc(Cl)cc(-c2nn(-c3cccc(NC(=O)Nc4cc(C(F)(F)F)cc(C(F)(F)F)c4)c3)cc2-c2ccncc2)c1` it is 0.241% (active); for `COc1ccc(OC)c(/C=C/c2nc(SCc3ccccc3)n(-c3ccc(Cl)cc3)n2)c1` it is 24.4%.
The figure for `CC(=O)/C(=C/c1ccccc1)C(=O)CC(C)C` is 99.8%.
`CC(=O)CSC(C)=O`: the growth is 103%.
Turning to `CNc1ccc(CSc2ccc(C)cc2)cc1`, the growth is 80.8%.
For `c1ccc(C(NC2CC3CCC2C3)c2ccccc2)cc1` (stereo not given) the value was 105%; for `COc1cc(-c2nn3c(/C=C4/C(=O)Nc5ccccc54)c(-c4ccc(C)cc4)nc3s2)cc(OC)c1OC`, 29%; for `COc1cc(NC(=O)CSc2nc3ccccc3c(=O)n2CCc2ccccc2)cc(OC)c1OC`, -30.2% (active).
For `CN(C)C(=S)N/N=C\C=N/NC(=S)N(C)C` the value was 23.7%.
The figure for `COc1cc2cc3c(nc2cc1OC)CCN3Cc1ccc(NC(=O)Nc2ccc(F)cc2F)cc1` is 97.6%; for `O=C(N/N=C\c1cc(Cl)ccc1[N+](=O)[O-])c1ccco1` it is 101%; for `COc1ccc(Cl)cc1-n1nnc(-c2nc3ccccc3[nH]2)c1N` it is 27.7%.
Consider `COc1ccc(/C=C2/CN(C(=O)c3ccc(C)cc3)C/C(=C\c3ccc(OC)cc3)C2=O)cc1`, for which the growth was 105%.
For `COc1ccc(Nc2ncnc3c2c(SC)nn3-c2ccccc2)cc1`, the growth was 99.4%.
For `COc1ccc(-c2cc(/C=C3\C(=O)Nc4ccc(OC)cc43)[nH]n2)cc1` the value was 16.4%; for `CC(=O)N1N=C(c2ccc(Cl)cc2)CC1c1sc(Cl)nc1Cl` (stereo not given), 107%.
As for `CN(C)c1ccc(-c2cc(-c3cccc(NS(C)(=O)=O)c3)nc(N)c2C#N)cc1`, the growth was 5.32% (active).
For `NC(=S)N=Nc1c(O)c2ccccc2c2ccccc12` the value was 51.9%.
The figure for `O=[N+]([O-])c1ccc(Oc2cc(Cl)c(Cl)cc2Cl)c(C(F)(F)F)c1` is 97.7%; for `O=C(CC(C(=O)c1ccccc1)N1CCOCC1)c1ccccc1` (stereo not given) it is 102%; for `COc1ccc(-c2nn(-c3cccc(NC(=O)Nc4cc(C(F)(F)F)cc(C(F)(F)F)c4)c3)cc2-c2ccncc2)cc1Cl` it is -3.36% (active).
For `COc1cc(/C=C/C(=O)c2ccc(Cl)cc2)ccc1OS(=O)(=O)c1ccc(C)cc1` the value was 103%.

Source of the values: PubChem BioAssay (NCI).
